Only some compounds are listed: those with a hit (about 1.2% of all), similar ones and a draw of the others.
KCNH2 3.1 block – blocks the human KCNH2 3.1 channel isoform. AID 720553. U2OS KCNH2 3.1, thallium flux FluxOr; stronger effect = lower value. activity change, % (tested at about 1.8 µM). actives 0.95% (n = 340,000);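 active means maximum activity change below -70%; inconclusive means maximum activity change from -70% to -50%; inactive means maximum activity change above -50%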;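 further: thallium influx rate constant from kinetic fluorescence after stimulation buffer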
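Steps: virus added to U2OS suspension (4 h, RT, dark); medium with 10% FBS added, cells plated, 37 C overnight; FluxOr/Red40 loading buffer 45 min RT; stimulation buffer, 2 min kinetic read; rate constant normalized.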
mIDH1 inhibitor – inhibitors of human mutant IDH1 R132H | O75874 | IDH1-R132H enzyme, NADPH consumption, diaphorase/resazurin fluorescence | Potency, µM (top dose mostly 76.6 µM), usual class: inhibitors | actives 0.093% (n = 390,000); further: nearly all actives have a fitted effect of over 65% in size
Target sequence (O75874 whole entry R132H, stated change not applied): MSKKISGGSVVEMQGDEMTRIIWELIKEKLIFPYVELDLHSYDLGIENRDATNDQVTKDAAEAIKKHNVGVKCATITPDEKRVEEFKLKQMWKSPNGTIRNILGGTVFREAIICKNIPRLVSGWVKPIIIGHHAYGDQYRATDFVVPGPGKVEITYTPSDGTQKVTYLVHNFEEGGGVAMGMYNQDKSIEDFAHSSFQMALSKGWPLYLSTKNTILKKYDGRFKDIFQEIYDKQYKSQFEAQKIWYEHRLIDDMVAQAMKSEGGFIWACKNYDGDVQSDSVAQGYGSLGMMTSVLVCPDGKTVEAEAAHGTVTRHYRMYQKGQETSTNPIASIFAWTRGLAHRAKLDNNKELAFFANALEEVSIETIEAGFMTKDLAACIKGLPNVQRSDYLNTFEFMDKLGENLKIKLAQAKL
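IDH1-R132H (0.5 ug/mL dispensed) in pH 7.5 Tris buffer was preincubated 30 min with compound, then given a substrate mix of 0.016 mM NADPH and 2 mM alpha-KG for 80 min at room temperature; remaining NADPH was read by diaphorase/resazurin fluorescence.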
hERG WT inh – blocks the wildtype human KCNH2 potassium channel; Q12809; activity change, % at 1.84 µM; actives 0.37% (n = 340,000); U2OS, BacMam KCNH2, thallium flux FluxOr; stronger effect = lower value; AID 720551;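 active means maximum activity change below -70%; inconclusive means maximum activity change between -70% and -50%; inactive means maximum activity change above -50%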
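U2OS cells transduced with wild-type KCNH2 virus are loaded with FluxOr dye for 45 min, and thallium flux is measured in kinetic reads before and after stimulation buffer. Rate constants are normalized to DMSO controls.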
Anesthetic bind – candidate novel general anesthetic via apoferritin binding. AID 485281. P02791. Potency, µM (titrated, usually from 77.5 µM), hits mostly inhibitors. apoferritin/1-aminoanthracene competitive binding, fluorescence. actives 0.074% (n = 350,000); further: nearly all actives have a fitted effect of over 20% in size
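Horse-spleen apoferritin (10 uM) in 50% saturated 1-aminoanthracene in PBS was incubated 10 min at room temperature with compound. Fluorescence (ex 380, em 535 nm) was normalized to free and bound 1-AMA, with concentration-response fitted by a four-parameter Hill equation.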
S-ASM inh – human S-ASM enzyme inhibition. AID 504937. placental ASM, HMU-PC fluorogenic substrate, 60 min. Potency, µM (top dose mostly 57.5 µM), usual class: inhibitors. actives 0.006% (n = 340,000)
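Fluorescence read-out (Ex 386 nm, Em 447 nm) after stopping the reaction at pH 10. Enzyme: ASM from human placenta; substrate HMU-PC0, 9 uM final; 60 min, 37 °C. Compound preincubation 10 min, ambient temperature.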
A number is an active result; - = inactive; ? = inconclusive; . = not tested or not shown; [ ] = another dose, or the depositor's remark. Unless noted, the call rests on the fitted dose curve; in most records, active means well fitted inhibition curve with a large enough effect; inconclusive means small, poorly fitted or top-dose-only effect; inactive means no such curve, though single readings can be large or run the other way.

SMILES	KCNH2 3.1 block	mIDH1 inhibitor	hERG WT inh	Anesthetic bind	S-ASM inh
CCOC(=O)c1c(NC(=O)c2cc(-c3ccc(Br)cc3)on2)sc(C)c1C	.	-	.	-	.
COc1ccc(NC(=O)NCCCN2CCC(Cc3ccccc3)CC2)cc1	-104	-	-	-	-
O=C(CN1CCN(C/C=C/c2ccccc2)CC1)Nc1ccccc1C(=O)NC1CC1	-111.5	-	-90.7	-	-
COc1ccc(NC(=O)c2sc3cc(C(F)(F)F)cnc3c2-c2cccs2)cc1	-92	-	-	-	-
N#CC1(Cc2ccccc2)c2ccccc2C=CN1C(=O)c1ccccc1 (centres undefined)	-	-	-	-	-
CCC(C)[C@H]1CNCCN1CCc1cccc2ccccc12 (some centres undefined)	-	-	-	.	-
O=[N+]([O-])c1cccc2nc(-c3ccccc3)c(-c3ccccc3)nc12	-108	-	-132	-	-
N#Cc1c2n(c3c(=O)n(CC(=O)c4ccc([N+](=O)[O-])cc4)cnc13)CCCCC2	-	-	-101	?	-
Cc1c(CC(=O)N[C@@H](CCCNC(N)=O)C(=O)O)c(=O)oc2cc3oc4c(c3cc12)CCCC4	.	.	.	-	.
O=C(CCNC(=O)C1CCN(S(=O)(=O)c2ccc(F)cc2)CC1)NCc1ccc(Cl)cc1	-112.6	-	-	-	-
NC(N)=NC[C@@H]1COC2(CCCCC2)O1	.	.	.	-	.
COc1ccc(-c2cc3c(=O)n(CC(=O)NCCCN4CCC(Cc5ccccc5)CC4)ncn3n2)cc1	-71	-	-111	-	-
O=C(CCNC(=O)C1CCN(S(=O)(=O)c2ccc(F)cc2)CC1)NCc1ccc(F)cc1	-	-	-	-	-
COC(=O)C/C=C\[C@@H](C)[C@@H](/C=N\O[C@@H](C)c1cc(-c2c(C)cc(C)cc2C)no1)OC	.	.	.	-[15.3 µM]	.
CCCC(=O)N(CCN1CCOCC1)c1nc2c(OC)ccc(C)c2s1	-	-	-	-	-
CCN(CC)S(=O)(=O)c1cccc(C(=O)OCC(=O)Nc2ccc3c(c2)c2ccccc2n3CC)c1	-	-	-119	-	-
COc1cc(-n2cnnn2)ccc1S(=O)(=O)N1CCOCC1	-144	-	-106	-	-
COc1ccccc1-n1c(SCC(N)=O)nc2c(c1=O)SCC2	-70	-	-	-	-
CSc1ccc(NC(=O)NCCCN2CCC(Cc3ccccc3)CC2)cc1	-106	-	-	-	-
CC1(C)OC2CC3C4CCC5=CC(=O)C=C[C@@]5(C)[C@]4(F)C(O)C[C@@]3(C)[C@]2(C(=O)CO)O1 (some centres undefined)	.	.	.	-	.
CC(C)CC1C(=O)N(Cc2cn(CCC3OCCCO3)nn2)CCS(=O)(=O)N1Cc1ccc(-c2ccncc2)cc1 (centres undefined)	-157	-	-139	.	.
COC(=O)c1ccc(NC(=O)CCc2c(C)nn(-c3ccc(N4CCCCC4)nn3)c2C)cc1	.	-	.	-	.
Cc1ccccc1NC(=O)CCN1CCN(C)CC1	-	-	-	-	-
Cc1cc(NC(=O)CCC(=O)N(c2ccccc2)C(C(=O)NC2CCCC2)c2ccccc2)no1 (centres undefined)	-	-	-	-	-
Cc1c(NC(=O)c2ccc(F)cc2)c(=O)n(-c2ccccc2)n1C	-	-	-	-	-
SMILES	KCNH2 3.1 block	mIDH1 inhibitor	hERG WT inh	Anesthetic bind	S-ASM inh
Cc1nc(SCC(=O)N2CCCC2=O)c2c(C)c(C)sc2n1	-	-	-90	.	.
Cc1ccc(C2C=C(c3ccc(Cl)cc3)Nc3nc(NC(=O)c4ccco4)nn32)cc1 (centres undefined)	.	-	.	-	.
COC(=O)c1ccc(/C=N/OCC(=O)NC2CCCC(C)C2C)cc1 (centres undefined)	-	-	-	11µM	-
CC(C)(C)Nc1nc(Cl)nc(NC2CCCCC2)n1	-	-	-	-	-
COc1ccccc1NC(=O)c1ccccc1N(Cc1ccccc1)S(C)(=O)=O	-	-	-215	-	-
CC(C)=CCC/C(C)=C/CO/N=C1/[C@H]2O[C@@H]2[C@@H](O)[C@H]2[C@H]1CCn1c(=O)n(-c3ccccc3)c(=O)n12	.	.	.	-[15.3 µM]	.
Cc1cccc(NCCC(=O)c2ccc([N+](=O)[O-])cc2)c1C	-83	-	-	?	-
N#CC1(Cc2ccc([N+](=O)[O-])cc2)c2ccccc2C=CN1C(=O)c1ccccc1 (centres undefined)	-88.3	-	-	-	-
COc1ccc(/C(O)=C/C(=O)C(=O)Nc2c(C)n(C)n(-c3ccccc3)c2=O)cc1	-	-	-118.9	-	-
